Reference: PubChem BioAssay AID624093 (National Center for Advancing Translational Sciences (NCATS), 2012)
Results filed as inconclusive are left out. The source made the active and inactive calls. Calls come from the whole dose curve; as a rule, active = well fitted inhibition curve with a large enough effect; inconclusive = small, poorly fitted or top-dose-only effect; inactive = flat fitted curve, though single readings scatter.

Biological target: Dual specificity tyrosine-phosphorylation-regulated kinase 1A (Homo sapiens) (UniProt Q13627)
Experiment: Confirmation Assay for Inhibitors of Dyrk1a (Kinase-Glo Assay): KU probe
Conditions: Kinase-Glo ATP luminescence; series mostly up to 76.9 µM
Method in brief: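 Human Dyrk1A at 5nM with 8uM DYRKtide and 2uM ATP in 25mM Tris-HCl pH 7.5, 10mM MgCl2, 0.5mM EGTA, 5mM cysteine, 0.01% Triton X-100; 2 h at room temperature. Residual ATP read by Kinase-Glo luminescence.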

Compound | Potency
c1nc(NCC2CCCCO2)c2cc(-c3ccc4c(c3)OCO4)ccc2n1 (centres undefined) | 65.4 nM (active)
Cc1ccc(CNc2ccnc(-c3ccc4c(c3)OCO4)n2)cc1 | inactive
CCCN(C)c1ncnc2ccc(-c3ccc4c(c3)OCO4)cc12 | 260 nM (active)
c1cncc(CNc2ccnc(-c3cccc4ccccc34)n2)c1 | 41200 nM (active)
COc1cccc(-c2ccnc(NCc3ccc(Cl)cc3)n2)c1 | 7330 nM (active)
Clc1ccc(Nc2nccc(-c3ccc4c(c3)OCO4)n2)cc1 | 519 nM (active)
c1cncc(CNc2ccnc(-c3ccc4cn[nH]c4c3)n2)c1 | 2070 nM (active)
c1cc(-c2ccoc2)nc(-c2ccoc2)n1 | 20700 nM (active)
COc1ccc(-c2nccc(NCc3ccccc3)n2)cc1 | inactive
c1coc(-c2ccnc(-c3ccc4c(c3)OCO4)n2)c1 | 20700 nM (active)
c1cncc(CNc2cc(-c3ccc4c(c3)OCO4)ncn2)c1 | 16400 nM (active)
Cc1ccc(CNc2ccnc(-c3ccc(N(C)C)cc3)n2)cc1 | inactive
Clc1ccc(CNc2nccc(-c3ccc4c(c3)OCCO4)n2)cc1Cl | 207 nM (active)
Brc1ccc(CNc2ccnc(-c3ccc4c(c3)OCO4)n2)cc1Br | inactive
COc1ccc(CNc2ccnc(-c3c(C)noc3C)n2)cc1 | inactive
Cc1noc(C)c1-c1ncccn1 | inactive
c1cc(-c2ccc3c(c2)OCO3)nc(Nc2ccc3c(c2)OCO3)n1 | 130 nM (active)
Clc1cc(Cl)cc(CNc2ncncc2-c2ccc3c(c2)OCO3)c1 | 2600 nM (active)
COc1ccc(-c2ncccn2)cc1 | inactive
Cc1ccc(CNc2ccnc(-c3c(C)noc3C)n2)cc1 | inactive
Clc1ccc(CNc2nccc(-c3ccc4c(c3)OCO4)n2)cc1Cl | 164 nM (active)
Cc1noc(C)c1-c1nccc(NCc2ccc(Cl)cc2)n1 | inactive
Brc1cc(Br)cc(CNc2ccnc(-c3ccc4c(c3)OCO4)n2)c1 | inactive
c1cncc(CNc2nccc(-c3ccc4[nH]ncc4c3)n2)c1 | 146 nM (active)
